Data reported in PubChem BioAssay AID624170 (National Center for Advancing Translational Sciences (NCATS), 2012).
Out of some 410,000 compounds screened, about 850 (0.21%) were called active. Where a call stands in place of a potency, no number is given. Roughly 2% stayed inconclusive and do not appear here. Calls follow the shape of the dose curve; as a rule, active = well fitted inhibition curve with a large enough effect; inconclusive = small, poorly fitted or top-dose-only effect, or another doubt; inactive = no such curve, though single readings can be large or run the other way. Only a selection was taken, and actives are over-represented in it overall.

target: Glutaminase kidney isoform, mitochondrial (Homo sapiens) (UniProt O94925); experiment: qHTS for Inhibitors of Glutaminase (GLS); details: GLS enzymatic activity, qHTS titration; series mostly up to 45.5 µM
Summary of the method: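 Enzyme dispensed in phosphate buffer (45 mM, pH 8.2, 0.02% Tween-20), compounds pinned in, then 1 mM L-glutamine solution and the glutamate oxidase–HRP–Amplex Red mix added; fluorescence read immediately and again after 30 min at room temperature.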
Potency is read from the fitted curve at half-maximal effect.

Glutaminase kidney isoform, mitochondrial (Homo sapiens), sequence (O94925 whole entry, looked up, canonical isoform): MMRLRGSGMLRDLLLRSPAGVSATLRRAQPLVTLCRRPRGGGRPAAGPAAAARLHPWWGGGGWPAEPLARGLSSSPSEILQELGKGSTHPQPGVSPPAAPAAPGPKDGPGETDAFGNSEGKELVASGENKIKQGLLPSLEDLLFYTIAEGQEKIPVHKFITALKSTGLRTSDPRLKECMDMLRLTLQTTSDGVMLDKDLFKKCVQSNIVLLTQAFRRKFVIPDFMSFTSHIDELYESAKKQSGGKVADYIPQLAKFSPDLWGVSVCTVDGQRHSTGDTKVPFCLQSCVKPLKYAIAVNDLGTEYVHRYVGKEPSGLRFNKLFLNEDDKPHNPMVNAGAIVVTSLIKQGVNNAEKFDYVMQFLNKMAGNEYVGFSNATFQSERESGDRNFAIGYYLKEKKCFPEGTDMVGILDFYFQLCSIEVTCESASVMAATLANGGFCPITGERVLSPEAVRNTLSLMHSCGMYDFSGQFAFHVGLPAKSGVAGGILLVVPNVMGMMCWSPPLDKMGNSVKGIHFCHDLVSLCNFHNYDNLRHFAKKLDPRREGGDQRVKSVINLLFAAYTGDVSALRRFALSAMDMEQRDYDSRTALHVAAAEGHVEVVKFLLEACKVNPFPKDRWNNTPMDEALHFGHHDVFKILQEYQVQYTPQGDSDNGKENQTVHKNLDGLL

| Compound | Potency |
| --- | --- |
| NC(=O)[C@H]1CC2(CC(c3cccc(NC(=O)[C@H]4CCC(=O)N4)c3)=NO2)CN1C(=O)c1ccccc1C(=O)c1ccccc1 (stereo partly drawn) | inactive |
| CC[C@]1(C)CC(=O)NC1=O | inactive |
| Oc1ccc(/C=N/Nc2ccc(C(F)(F)F)cn2)cc1O | 11.2 µM (active) |
| COc1ccc(Cl)cc1S(=O)(=O)Nc1cccc(C(=O)O)c1 | inactive |
| CCOC(=O)c1ccc(NC(=O)C2CCN(S(=O)(=O)c3ccc4c(c3)CCCC(=O)N4)CC2)cc1 | inactive |
| CCOc1ccc(NS(=O)(=O)c2ccc(N)cc2)nn1 | inactive |
| O=C(CC1Oc2ccccc2NC1=O)NCc1ccc(F)cc1 (stereo not drawn) | inactive |
| Cc1ccc(Cl)cc1NC(=O)CCC(=O)N1CC(C)Sc2ccccc21 (stereo not drawn) | inactive |
| O=C(Cn1nc(C(=O)O)c2ccccc2c1=O)Nc1ccc(F)cc1 | inactive |
| COc1cc([C@H](Cc2ccccc2)NC(C)=O)oc(=O)c1 | 17.8 µM (active) |
| COCCn1c(Cc2cccn2C)nnc1SCC(=O)Nc1nccs1 | inactive |
| O=C(/C=C/c1cccc(F)c1)NC1CC1 | inactive |
| Cn1c(SCC(=O)N/N=C/c2ccc(O)c(O)c2)nc2ccccc21 | 17.8 µM (active) |
| O=C(Nc1ccccc1)c1nnsc1S(=O)(=O)c1ccc(Cl)cc1 | 14.1 µM (active) |
| Cc1cn([C@H]2CC(F)[C@@H](CO)O2)c(=O)[nH]c1=O (stereo partly drawn) | inactive |
| CN1C(=O)C[C@H](c2ccccc2)C1=O | inactive |
| COc1ccc2c(c1)C(=O)Nc1cc(Cl)ccc1N2 | 12.6 µM (active) |
| COc1ccc(C2/C(=C(/O)c3ccccc3)C(=O)C(=O)N2c2ncccn2)cc1OC (stereo not drawn) | 8.91 µM (active) |
| CCOC(=O)c1cc2c(=O)n3ccccc3nc2n(CC2CCCO2)c1=NC(=O)c1ccc(C(C)(C)C)cc1 (stereo not drawn) | inactive |
| COc1cc(Cl)c(C)cc1Nc1nnc(-n2nc(C)cc2C)c2ccccc12 | inactive |
| Cc1ccc(-c2ncc(Cl)cc2-c2ccc(S(C)(=O)=O)cc2)cn1 | inactive |
| CCC(C)C1OC2(C=CC1C)CC1CC(C/C=C(/C)C(OC3CC(OC)C(OC4CC(OC)C(NC(C)=O)C(C)O4)C(C)O3)C(C)/C=C\C=C3\COC4C(O)C(C)=CC(C(=O)O1)C34O)O2 (stereo not drawn) | inactive |
| Cc1cccc(C(C)C)c1NC(=O)C(NS(=O)(=O)c1cccc2nsnc12)c1ccccc1 (stereo not drawn) | inactive |
| CC(C)(C)c1ccc(S(=O)(=O)N2CCN(C(=O)c3cc(-c4ccc(Br)cc4)n[nH]3)CC2)cc1 | inactive |
| Cc1c(Cl)cccc1NC(=O)C1CCCN(C(=O)c2cnn(-c3ccccc3)c2-n2cccc2)C1 (stereo not drawn) | inactive |

| Compound | Potency |
| --- | --- |
| COc1ccc(C2=NOC3(CC(=O)N(c4ccc(Cl)cc4)C3=O)C2)c(OC)c1 (stereo not drawn) | inactive |
| CCN(CC)C(=O)CSc1nc2ccsc2c(=O)n1Cc1ccccc1Cl | inactive |
| Cc1cccc(CCNC(=O)c2ccc3c(c2)nc2n3CCC(C)C2)c1 (stereo not drawn) | inactive |
| CC1(C)S[C@@H]2[C@H](NC(=O)COc3ccccc3)C(=O)N2C1C(=O)OCc1ccccc1 (stereo partly drawn) | inactive |
| CC(=O)Oc1ccccc1C(=O)Nc1ncc([N+](=O)[O-])s1 | inactive |
| CCOc1cccc2c1N[C@@H](c1ccc(C(=O)O)cc1)[C@H]1CC=C[C@@H]21 | 3.98 µM (active) |
| COC(=O)Cc1ccc(OCC(=O)NC2CCCC2)cc1 | inactive |
| Cc1cc(C)c2nc(SCC(=O)N(C)C3CCS(=O)(=O)C3)cc(C)c2c1 (stereo not drawn) | inactive |
| CCC1CCCCN1C(=O)CSc1nc2c(c(=O)n(C)c(=O)n2C)n1C (stereo not drawn) | inactive |
| Cc1ccc(NC(=O)c2cc(S(=O)(=O)NCCC3=CCCCC3)ccc2F)cc1C | inactive |
| CCOc1ccc(N/C(N)=N/c2nc(C)c(C)c(=O)[nH]2)cc1 | inactive |
| CCOc1cc2[nH]c(=S)n(Cc3ccc(C(=O)N4CCN(C)CC4)cc3)c(=O)c2cc1OCC | inactive |
| Cc1ccc(-n2c(SCC(=O)NCCC3=CCCCC3)nc3n[nH]c(C)c3c2=N)cc1Cl | inactive |
| COc1cc(/C=C2/SC(=S)N(Cc3ccccc3)C2=O)cc(OC)c1O | 20 µM (active) |
| COc1cc(/C=C/C(=O)O)cc(S(=O)(=O)Nc2ccccc2SC)c1OC | inactive |
| C=C1C(=CC=C2CCC[C@@]3(C)[C@@H]2CC[C@H]3[C@H](C)CCCC(C)C)C[C@@H](O)C[C@@H]1O | inactive |
| CN(C)CCCSc1ccccc1NC(=O)/C=C/c1ccccc1 | inactive |
| CC(=O)c1ccc(NC(=O)COc2ccccc2-c2nc(-c3ccccc3)no2)cc1 | inactive |
| C/C=C/C=N/NC(=O)c1ccncc1 | inactive |
| O=C(Nc1ccccc1Cl)/C(Cl)=C(\Cl)S(=O)c1ccccc1 (stereo not drawn) | 1.78 µM (active) |
| CCNCCC(=O)N1c2ccccc2Sc2ccc(NC(=O)OCC)cc21 | 11.2 µM (active) |
| CC1(C)NC(=O)N(CC(=O)Nc2ccc(-c3ccccc3)cc2)C1=O | inactive |
| CCc1ccc(NC(=O)CN2C(=O)CCSc3ccc(S(=O)(=O)N4CCCC4)cc32)cc1 | inactive |
| CC(=O)O[C@]1(C(C)=O)CC[C@@H]2[C@@H]3C=C(C)C4=CC(=O)CC[C@@]4(C)[C@H]3CC[C@]21C | inactive |
| CCOC(=O)Cc1cccc(-c2cc(CCCCCCc3ccc(O[C@H]4O[C@H](COC(C)=O)[C@@H](OC(C)=O)[C@H](OC(C)=O)[C@@H]4OC(C)=O)c(-c4cccc(CC(=O)OCC)c4)c3)ccc2O[C@H]2O[C@H](COC(C)=O)[C@@H](OC(C)=O)[C@H](OC(C)=O)[C@@H]2OC(C)=O)c1 | inactive |

| Compound | Potency |
| --- | --- |
| CN1CC(O)c2cc(N=NC(N)=O)c(O)cc21 (stereo not drawn) | inactive |
| COc1ccc(OC)c(NC(=O)Cn2c(=O)n(Cc3ccccc3)c(=O)c3ccccc32)c1 | inactive |
| COc1ccc(-n2c(SCC(=O)Nc3ccc(Cl)c(C)c3)nc3n[nH]c(C)c3c2=N)cc1 | inactive |
| NNc1nnc(Cc2ccncc2)c2ccccc12 | inactive |
| CCOc1ccc(N(CC)C(=O)c2cc3c(=O)oc4ccccc4c3s2)cc1 | inactive |
| COc1cccc(CC(=O)N2CCCC(CCC(=O)N3CCN(c4ccccn4)CC3)C2)c1 (stereo not drawn) | inactive |
| CC(C)(C)C1C/C(=C/c2ccco2)C(=O)/C(=C/c2ccco2)C1 (stereo not drawn) | 22.4 µM (active) |
| CCOC(=O)c1ccc(NC(=O)CSc2nc3c([nH]c4ccccc43)c(=O)n2C)cc1 | inactive |
| COc1ccc(/C(O)=C2/C(=O)C(=O)N(CCCN(C)C)C2c2ccccc2)cc1OC (stereo not drawn) | inactive |
| COc1ccc(S(=O)(=O)NCc2cccn2Cc2cccc(C)c2)cc1Cl | inactive |
| CN(C(=O)COC(=O)c1cc(-c2ccco2)nc2ccccc12)C1CCS(=O)(=O)C1 (stereo not drawn) | 10 µM (active) |
| O=[N+]([O-])c1c(NCCO)cc(Sc2nc3ccccc3s2)c2nonc12 | inactive |
| C=C1C(=CC=C2CCC[C@]3(C)[C@@H]([C@H](C)C=C[C@H](C)C(C)C)CC[C@@H]23)C[C@@H](O)C[C@@H]1O | inactive |
| CC(C)c1ccc(NS(=O)(=O)c2ccc3[nH]cc(C(=O)NC4CCCC4)c(=O)c3c2)cc1 | inactive |
| COc1ccccc1Cn1c(=S)[nH]c2cc(C(=O)N3CCN(C)CC3)ccc2c1=O | 12.6 µM (active) |
| CO/N=C(\C(=O)N[C@@H]1C(=O)N2C(C(=O)O)=C(Cn3nnc(C)n3)CS[C@H]12)c1csc(N)n1 | inactive |
| Cc1ccc(S(=O)(=O)N2CCc3cc(C(=O)Nc4ccc(Cl)cc4C)ccc32)cc1 | inactive |
| Cn1cnc2c1c(=O)n(Cc1c(Cl)cccc1Cl)c(=O)n2C | 20 µM (active) |
| CC(=O)CC(c1ccccc1)C1C(=O)Oc2ccccc2C1=O (stereo not drawn) | inactive |
| CC(C)(O)c1ccccc1CC[C@H](SCC1(CC(=O)O)CC1)c1cccc(/C=C/c2ccc3ccc(Cl)cc3n2)c1 | inactive |
| CCC(=O)Nc1cccc(C2=NOC3(C2)C[C@@H](C(N)=O)N(C(=O)c2cc([N+](=O)[O-])cc([N+](=O)[O-])c2C)C3)c1 (stereo partly drawn) | inactive |
| COC(=O)CCCCC1=CCC2C(=O)C=C(O)C2C1 (stereo not drawn) | 12.6 µM (active) |
| CNC(=O)CN1C(=O)c2cccnc2Sc2ccccc21 | inactive |
| CCOC(=O)C1Nc2ccc(C(F)(F)F)cc2C2C=CCC12 (stereo not drawn) | inactive |
| COc1ccc(/C=N/NC(=O)Cn2cc(C(F)(F)F)ccc2=O)cc1 | inactive |

| Compound | Potency |
| --- | --- |
| Cc1ccccc1C(=O)N(Cc1ccc(N(C)C)cc1)CC1CCCO1 (stereo not drawn) | inactive |
| CCN(C(=O)COC(=O)/C=C/c1nc2ccccc2s1)C1CCS(=O)(=O)C1 (stereo not drawn) | inactive |
| COc1ccc(OC)c(-c2noc(N3CCN(c4cc(Cl)ccc4C)CC3)n2)c1 | inactive |
| COc1cc2c(cc1OC)CC(=O)N(CCCN(C)C[C@H]1Cc3cc(OC)c(OC)cc31)CC2 | inactive |
| COc1ccc(-n2c(O)c(C=NCC(c3ccco3)N3CCCC3)c3ccccc3c2=O)cc1OC (stereo not drawn) | inactive |
| COc1cc2c(cc1OC)[C@@H](Cc1cc(OC)c(OC)c(OC)c1)[N+](C)(CCCOC(=O)CC/C=C/CCC(=O)OCCC[N+]1(C)CCc3cc(OC)c(OC)cc3[C@H]1Cc1cc(OC)c(OC)c(OC)c1)CC2 (stereo partly drawn) | inactive |
| CCOc1cccc(CC(=O)N2CCc3c([nH]c4ccccc34)C2c2ccc(F)cc2)c1OCC (stereo not drawn) | inactive |
| COc1ccnc(C[S@@](=O)[C@@H]2Nc3ccc(OC(F)F)cc3N2)c1OC | inactive |
| CC1(C)OC[C@@H](COC(=O)CCc2ccc(OC[C@@H](O)CNCCNC(=O)N3CCOCC3)cc2)O1 | inactive |
| Cc1cccc(C)c1N1CCN(S(=O)(=O)N2CCCCC2)CC1 | inactive |
| Cc1ccc(S(=O)(=O)NC(=O)NN2C[C@H]3CCC[C@@H]3C2)cc1 | inactive |
| COc1cccc(-c2coc3cc4oc(=O)c(CC(=O)O)c(C)c4cc23)c1 | inactive |
| Cc1cc(C)c2sc(NC(=O)c3ccc(S(=O)(=O)N4CCCC4)cc3)nc2c1 | inactive |
| CCOC(=O)c1sc(NC(=O)/C=C/c2ccc(C(C)C)cc2)c(C(=O)OCC)c1C | inactive |
| Cc1nnc(C(=O)NC(C)(C)c2nc(C(=O)NCc3ccc(F)cc3)c(O)c(=O)n2C)o1 | inactive |
| CC1(C)OC2CC(=O)OC[C@@]23C1CC(=O)[C@]1(C)C3CC[C@@]2(C)C(c3ccoc3)OC(=O)C3O[C@@]321 (stereo partly drawn) | inactive |
| Cc1ccc(NC(=O)Cn2sc3ccccc3c2=O)cc1 | 7.08 µM (active) |
| Cc1cccc(C)c1NC(=O)NC1=CCCN1C | inactive |
| Cc1ccc(Cl)cc1N1CCN(C(=O)CN2C(=O)COc3ccc(S(=O)(=O)N4CCOCC4)cc32)CC1 | inactive |
| FCOC(C(F)(F)F)C(F)(F)F | inactive |
| CCCC(=O)O[C@]1(C(=O)COC(=O)CC)CC[C@@H]2[C@@H]3CCC4=CC(=O)CC[C@]4(C)[C@H]3[C@@H](O)C[C@@]21C | inactive |
| COc1ccc(N2CCN(c3cc(C)nc4nncn34)CC2)cc1 | inactive |
| O=S(=O)(N1CCCCC1)N1CCNCC1 | 15.8 µM (active) |
